Records with an inconclusive call do not appear. The source made the active and inactive calls. Unless noted, calls follow the shape of the dose curve; as a rule, active = well fitted curve in the direction sought with a large enough effect; inconclusive = small, poorly fitted or top-dose-only effect, or another doubt; inactive = no such curve, though single readings can be large; an effect the other way counts as inactive or inconclusive.
What was measured:
[1] = target: Estrogen receptor (Homo sapiens) (UniProt P03372); assay: qHTS assay for small molecule antagonists of estrogen receptor alpha signaling (AID 588513; active = well fitted curve in the direction sought with a large enough effect in the signal ratio, with a control signal flat, not every such curve was filed as active; the % refers to the signal ratio; also: % is scaled to controls: 0 for no effect and ±100 for the full control effect)
Method in brief: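 Cells were plated at 5000/well and incubated 4 h at 37 C. Compounds were added as 1:2 dilution series, duplicates. 17-beta-estradiol (0.5nM final) was added for 18 h before CCF4 detection.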

[2] = target: Estrogen receptor (Homo sapiens) (UniProt P03372); assay: qHTS assay for small molecule agonists of estrogen receptor alpha signaling (AID 588514; calls by dose curve;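 also: 0% = vehicle only and 100% = reference agonist; nearly all actives have a fitted effect of over 70% in size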)
Method in brief: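 ER-alpha-UAS-bla GripTite HEK293 cells, 5000/well in 2% charcoal/dextran-stripped FBS medium, treated with compound titrations 18 h at 37 C. CCF4 beta-lactamase read by fluorescence after 2 h RT; normalised to 20 nM 17-beta-estradiol (100%) and DMSO (0%), Hill fit for EC50 and efficacy.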

[3] = target: Glucocorticoid receptor (Homo sapiens) (UniProt P04150); assay: qHTS assay for small molecule agonists of glucocorticoid receptor signaling (AID 588532; active = well fitted curve in the direction sought with a large enough effect in the signal ratio, with a control signal flat; the % refers to the signal ratio;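 also: 100% = dexamethasone at 0.1 µM and 0% = DMSO only wells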); settings: HeLa MMTV-bla, beta-lactamase ratio, agonist, 18 h; stronger effect = higher value; percent of dexamethasone control, DMSO zero
Method in brief: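 Agonist-mode qHTS: GRE-driven beta-lactamase in HeLa cells exposed 18 h to titrated compounds (up to 92 uM), then CCF4 ratio read after 2 h at RT; Hill-fitted EC50, efficacy relative to 0.1 uM dexamethasone.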

[4] = qHTS assay for small molecule antagonists of peroxisome proliferator-activated receptor delta signaling (AID 588535); settings: HEK293T PPARd-UAS-bla, beta-lactamase FRET ratio, 18 h; 460 nm channel;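 also: cells co-treated with a PPAR-delta agonist as stimulator during compound exposure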
Method in brief: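 HEK293T PPAR-delta-UAS-bla cells, 4000/well, 2% charcoal/dextran FBS; 5 h 37 C; cpd titration; 18 h 37 C; CCF4 2 h RT; FI 460/530 nm; Hill fit → IC50, efficacy.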

[5] = target: Peroxisome proliferator-activated receptor gamma (Homo sapiens) (UniProt P37231); assay: qHTS assay for small molecule agonists of peroxisome proliferator-activated receptor gamma signaling (AID 588536; active = well fitted curve in the direction sought with a large enough effect in the signal ratio, with a control signal flat, not every such curve was filed as active; the % refers to the signal ratio;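 also: 0% = DMSO basal wells and 100% = rosiglitazone at 2 µM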)
Method in brief: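 HEK293 UAS-bla reporter line, 1% charcoal/dextran FBS; titration, 16 h, 37 C; CCF4 loading 2 h RT; fluorescence 460/530 nm. Normalized to rosiglitazone 2 uM = 100%, DMSO = 0%.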

[6] = target: Vitamin D3 receptor (Homo sapiens) (UniProt P11473); assay: qHTS assay for small molecule antagonists of vitamin D receptor signaling (AID 588541; calls by dose curve;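 also: receptor activated by calcitriol during compound treatment; series mostly up to about 77 µM; % is scaled to controls: 0 for no effect and ±100 for the full control effect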)
Method in brief: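 Antagonist-mode beta-lactamase reporter assay: HEK293T VDR-UAS-bla cells were exposed to titrated compound alongside 1-alpha,25-dihydroxyvitamin D3 at 3 nM final for 16 h. Values were normalized to the 50 nM agonist control and DMSO basal, with IC50 and efficacy from Hill equation fits.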

[7] = qHTS assay for small molecule agonists of retinoid X receptor alpha signaling (AID 588544; calls by dose curve;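 as to activation: 0% = DMSO basal wells and 100% = reference agonist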); settings: HEK293T RXRa-UAS-bla, beta-lactamase reporter, 18 h; 530 nm emission
[8] = target: Retinoic acid receptor RXR-alpha (Homo sapiens) (UniProt P19793); assay: as above
[9] = target: Thyroid hormone receptor beta (Homo sapiens) (UniProt P10828); assay: qHTS assay for small molecule agonists of thyroid hormone receptor beta signaling (AID 588545; calls by dose curve;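 also: 0% = DMSO only and 100% = 10 nM T3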)
Method in brief: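 TR-UAS-bla GripTite HEK 293 cells (2500/well, medium with 2% charcoal/dextran FBS) were treated in agonist mode for 18 h at 37 C, titrated. Beta-lactamase was read by CCF4 ratio after 2 h; normalized to 10 nM T3 (100%) and DMSO, Hill-fitted for EC50 and efficacy.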

[10] = qHTS assay for small molecule antagonists of retinoid X receptor alpha signaling (AID 588546; active = well fitted inhibition curve with a large enough effect in the signal ratio, with a control signal flat, not every such curve was filed as active; the % refers to the signal ratio;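 also: cells stimulated with 9-cis-retinoic acid as agonist; % is scaled to controls: 0 for no effect and ±100 for the full control effect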); settings: HEK293T RXRa-UAS-bla, beta-lactamase ratio, antagonist mode; measured here: W530 green channel, cytotoxicity proxy
Method in brief: (§1)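 Beta-lactamase reporter inhibition, read as CCF4 fluorescence ratio (ex 405, em 460/530 nm) after 2 h at RT. HEK293T UAS-bla cells, 2500/well, were stimulated with 9-cis-RA at 500 or 100 nM final alongside test compound for 18 h at 37 C.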

[11] = target: Retinoic acid receptor RXR-alpha (Homo sapiens) (UniProt P19793); assay: as above; settings: HEK293T RXRa-UAS-bla, beta-lactamase ratio, antagonist mode
Method in brief: as §1

[12] = target: Thyroid hormone receptor beta (Homo sapiens) (UniProt P10828); assay: qHTS assay for small molecule antagonists of thyroid hormone receptor beta signaling (AID 588547; active = well fitted inhibition curve with a large enough effect in the signal ratio, with a control signal flat, not every such curve was filed as active; the % refers to the signal ratio;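 also: cells stimulated with 0.4 nM T3 agonist during compound exposure; series mostly up to about 77 µM; % is scaled to controls: 0 for no effect and ±100 for the full control effect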); settings: TR-UAS-bla HEK293, beta-lactamase ratio, antagonist mode, 18 h
Method in brief: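 Inhibition of T3-driven (0.4nM final) beta-lactamase reporter activity was measured over 0.59 nM to 92 uM compound after 18 h at 37 C. The cells were GripTite HEK293 TR-UAS-bla in charcoal/dextran-stripped serum, with CCF4 ratio read-out and IC50 from Hill fits.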

[13] = qHTS assay for small molecule activators of the nuclear factor-kappa B (NF-kB) signaling pathway (AID 651749; active = well fitted activation curve with a large enough effect in the signal ratio; the % refers to the signal ratio; also: series mostly up to about 77 µM; % of control where 0% means no effect); settings: NF-kB-bla ME-180 cells, beta-lactamase FRET ratio, 16 h; activation: stronger effect = higher value
Method in brief: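 Readout: beta-lactamase reporter driven by an NF-kB response element, detected fluorescently as loss of FRET. Cells were the ME-180 line, treated 16 hr at 37C with pin-transferred compound.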

[14] = qHTS assay for environmental chemicals that activate the Aryl hydrocarbon Receptor (AhR) signaling pathway (AID 651777); settings: 1A2-DRE human hepatoma cells, luciferase, 24 h; activation: stronger effect = higher value; also: % of control where 0% means no effect; nearly all actives have a fitted effect of over 15% in size
Method in brief: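 Human hepatoma 1A2-DRE cells stably carrying a DRE/CYP1A2 promoter–luciferase reporter, 1,200 cells/well, exposed to compound 24 hr at 37 C. Luciferase read by One-Glo luminescence after 30 min at room temperature; increased signal marks AhR activation.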

[15] = target: Peroxisome proliferator-activated receptor alpha (Homo sapiens) (UniProt Q07869); assay: qHTS assay for small molecule agonists of the peroxisome proliferator-activated receptor alpha (PPARalpha) signaling pathway (AID 651778); settings: PathHunter PPARalpha complementation, chemiluminescence, 6 h; max response: stronger effect = higher value; also: % of control where 0% means no effect
Method in brief: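 Chemiluminescence from complemented enzyme reported PPARalpha activation in cells after 6 hr of compound treatment at 37 C. The detection reagent was incubated for 60 min at room temperature, and compounds were scored as agonists.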

[16] = qHTS assay for small molecule agonists of the antioxidant response element (ARE) signaling pathway measured by Nrf2-dependant transcriptional activity - cell viability counter screen (AID 720653; active = well fitted curve in the direction sought with a large enough effect in the repeat runs; an effect the other way counts as inactive or inconclusive; also: % is scaled to controls: 0 for no effect and ±100 for the full control effect); settings: ARE-bla HepG2 viability, CellTiter-Glo ATP luminescence, 16 h; max response: stronger effect = lower value
Method in brief: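 Cytotoxicity counter screen: intracellular ATP quantified by CellTiter-Glo luminescence in the same ARE-bla HepG2 plates, after 16 h compound exposure and a 2 h beta-lactamase substrate step.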

[17] = qHTS assay for cell viability of HEK293 cells (AID 743288); settings: ATP luminescence (CellTiter-Glo), 18 h; max response: stronger effect = lower value; also: % is scaled to controls: 0 for no effect and ±100 for the full control effect; nearly all actives have a fitted effect of over 50% in size
Method in brief: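 The Tox21 protocol used parental HEK293 cells treated for 18 h at 37 C with compounds delivered by pintool; ATP-coupled luminescence after 30 min at room temperature gave viability.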

[18] = qHTS assay for cell viability of the p53RE-bla HCT-116 cell line (AID 743292); also: % is scaled to controls: 0 for no effect and ±100 for the full control effect; nearly all actives have a fitted effect of over 55% in size
Method in brief: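 CellSensor p53RE-bla HCT-116 cells (4,000/well) pre-incubated 5 h at 37 C, then exposed to compounds in DMSO for 16 h at 37 C. Viability read as ATP content by CellTiter-Glo luminescence after 30 min at room temperature.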

[19] = target: Nuclear receptor subfamily 1 group I member 2 (Rattus norvegicus) (UniProt Q9R1A7); assay: qHTS assay for small molecule activators of the rat pregnane X receptor (rPXR) signaling pathway (AID 651751; call rule not given here; also: 0% is about no effect); settings: rPXR reporter cells, luciferase (One-Glo), 24 h
[20] = qHTS assay for small molecule activators of the human pregnane X receptor (PXR) signaling pathway (AID 720659; call rule not given here; also: 0% is about no effect)

Retinoic acid receptor RXR-alpha (Homo sapiens), sequence (P19793 whole entry, looked up): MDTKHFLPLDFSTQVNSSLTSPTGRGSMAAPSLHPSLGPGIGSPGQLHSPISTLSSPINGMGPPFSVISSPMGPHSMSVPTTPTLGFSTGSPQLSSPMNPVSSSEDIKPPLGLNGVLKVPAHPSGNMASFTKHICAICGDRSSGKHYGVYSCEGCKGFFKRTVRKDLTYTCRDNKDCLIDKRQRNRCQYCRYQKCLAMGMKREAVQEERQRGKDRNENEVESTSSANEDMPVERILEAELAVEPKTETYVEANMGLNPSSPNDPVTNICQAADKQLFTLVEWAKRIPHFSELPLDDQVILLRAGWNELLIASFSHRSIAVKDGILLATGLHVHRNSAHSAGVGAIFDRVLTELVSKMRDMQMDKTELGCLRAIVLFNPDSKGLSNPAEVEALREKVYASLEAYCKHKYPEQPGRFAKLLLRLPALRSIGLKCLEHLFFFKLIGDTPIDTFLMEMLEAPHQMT
Nuclear receptor subfamily 1 group I member 2 (Rattus norvegicus), sequence (Q9R1A7 whole entry, looked up): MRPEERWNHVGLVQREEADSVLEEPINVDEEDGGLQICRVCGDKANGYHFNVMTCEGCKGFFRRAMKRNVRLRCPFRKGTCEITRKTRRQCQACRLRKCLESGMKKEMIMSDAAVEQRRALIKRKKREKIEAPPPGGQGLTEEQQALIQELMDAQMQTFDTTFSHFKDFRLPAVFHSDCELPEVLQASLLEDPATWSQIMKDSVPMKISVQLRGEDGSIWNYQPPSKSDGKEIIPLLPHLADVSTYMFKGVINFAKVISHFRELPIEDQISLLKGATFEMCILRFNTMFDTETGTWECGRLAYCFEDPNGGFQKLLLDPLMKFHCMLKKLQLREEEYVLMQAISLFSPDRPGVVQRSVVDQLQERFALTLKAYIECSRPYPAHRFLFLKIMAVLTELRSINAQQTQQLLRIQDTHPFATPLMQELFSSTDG
Thyroid hormone receptor beta (Homo sapiens), sequence (P10828 whole entry, looked up): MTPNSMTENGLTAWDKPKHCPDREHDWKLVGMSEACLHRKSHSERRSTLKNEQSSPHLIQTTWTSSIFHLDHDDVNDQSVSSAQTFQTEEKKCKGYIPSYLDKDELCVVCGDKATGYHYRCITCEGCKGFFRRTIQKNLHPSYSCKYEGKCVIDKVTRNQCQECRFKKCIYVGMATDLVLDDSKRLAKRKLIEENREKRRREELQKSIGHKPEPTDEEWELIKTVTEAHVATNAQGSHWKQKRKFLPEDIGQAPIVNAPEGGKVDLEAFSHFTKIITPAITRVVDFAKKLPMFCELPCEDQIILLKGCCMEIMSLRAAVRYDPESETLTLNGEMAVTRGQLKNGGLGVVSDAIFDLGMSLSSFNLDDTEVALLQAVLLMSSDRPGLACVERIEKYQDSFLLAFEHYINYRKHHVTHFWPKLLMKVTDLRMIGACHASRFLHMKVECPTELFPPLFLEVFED
Estrogen receptor (Homo sapiens), sequence (P03372 whole entry, looked up): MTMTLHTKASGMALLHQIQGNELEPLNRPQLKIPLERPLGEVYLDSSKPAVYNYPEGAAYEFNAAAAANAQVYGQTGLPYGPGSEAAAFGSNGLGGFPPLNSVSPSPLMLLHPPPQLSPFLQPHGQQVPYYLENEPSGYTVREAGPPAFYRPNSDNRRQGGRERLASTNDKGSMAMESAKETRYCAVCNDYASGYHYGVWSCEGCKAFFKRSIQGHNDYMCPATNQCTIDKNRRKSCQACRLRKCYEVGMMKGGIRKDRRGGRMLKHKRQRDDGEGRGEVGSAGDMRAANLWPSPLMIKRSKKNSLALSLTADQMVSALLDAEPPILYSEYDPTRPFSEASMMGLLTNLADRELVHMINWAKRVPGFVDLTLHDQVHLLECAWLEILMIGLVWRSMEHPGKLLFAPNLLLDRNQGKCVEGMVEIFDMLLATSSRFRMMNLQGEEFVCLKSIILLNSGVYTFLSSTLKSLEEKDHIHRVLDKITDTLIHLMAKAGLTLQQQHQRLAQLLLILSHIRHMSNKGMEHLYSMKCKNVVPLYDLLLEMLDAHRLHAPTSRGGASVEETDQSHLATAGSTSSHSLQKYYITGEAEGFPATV
Vitamin D3 receptor (Homo sapiens), sequence (P11473 whole entry, looked up): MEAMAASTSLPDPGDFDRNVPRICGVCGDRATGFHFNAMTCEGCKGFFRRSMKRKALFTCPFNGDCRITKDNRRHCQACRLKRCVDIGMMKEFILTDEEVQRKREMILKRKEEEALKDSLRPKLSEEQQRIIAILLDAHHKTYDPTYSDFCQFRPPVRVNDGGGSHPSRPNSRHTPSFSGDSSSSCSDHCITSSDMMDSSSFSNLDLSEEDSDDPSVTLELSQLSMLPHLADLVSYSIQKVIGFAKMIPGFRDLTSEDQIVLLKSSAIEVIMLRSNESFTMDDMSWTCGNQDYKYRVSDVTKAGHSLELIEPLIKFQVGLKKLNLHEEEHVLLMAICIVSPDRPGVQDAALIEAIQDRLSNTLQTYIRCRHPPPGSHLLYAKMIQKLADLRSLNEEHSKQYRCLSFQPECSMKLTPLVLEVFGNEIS
Glucocorticoid receptor (Homo sapiens), sequence (P04150 whole entry, looked up): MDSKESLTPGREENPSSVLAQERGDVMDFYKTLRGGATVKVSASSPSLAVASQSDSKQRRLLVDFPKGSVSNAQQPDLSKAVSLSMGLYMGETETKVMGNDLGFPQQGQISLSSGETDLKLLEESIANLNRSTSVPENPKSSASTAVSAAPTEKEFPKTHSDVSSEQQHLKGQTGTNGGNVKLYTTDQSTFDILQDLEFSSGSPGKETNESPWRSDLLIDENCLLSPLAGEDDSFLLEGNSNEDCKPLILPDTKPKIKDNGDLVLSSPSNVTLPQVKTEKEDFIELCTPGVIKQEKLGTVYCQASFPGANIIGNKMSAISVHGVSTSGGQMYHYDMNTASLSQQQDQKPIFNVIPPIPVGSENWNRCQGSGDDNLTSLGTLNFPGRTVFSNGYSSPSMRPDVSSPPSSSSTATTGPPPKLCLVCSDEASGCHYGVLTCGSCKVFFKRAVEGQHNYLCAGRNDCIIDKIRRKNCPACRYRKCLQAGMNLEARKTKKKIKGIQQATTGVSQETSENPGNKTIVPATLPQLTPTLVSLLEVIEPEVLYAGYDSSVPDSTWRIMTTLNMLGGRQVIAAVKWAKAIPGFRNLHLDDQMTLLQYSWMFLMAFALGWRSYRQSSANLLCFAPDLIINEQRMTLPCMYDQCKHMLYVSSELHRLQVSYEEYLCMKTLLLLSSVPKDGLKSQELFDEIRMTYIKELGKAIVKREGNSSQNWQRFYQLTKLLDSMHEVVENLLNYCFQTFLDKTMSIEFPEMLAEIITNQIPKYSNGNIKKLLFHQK
Peroxisome proliferator-activated receptor alpha (Homo sapiens), sequence (Q07869 whole entry, looked up): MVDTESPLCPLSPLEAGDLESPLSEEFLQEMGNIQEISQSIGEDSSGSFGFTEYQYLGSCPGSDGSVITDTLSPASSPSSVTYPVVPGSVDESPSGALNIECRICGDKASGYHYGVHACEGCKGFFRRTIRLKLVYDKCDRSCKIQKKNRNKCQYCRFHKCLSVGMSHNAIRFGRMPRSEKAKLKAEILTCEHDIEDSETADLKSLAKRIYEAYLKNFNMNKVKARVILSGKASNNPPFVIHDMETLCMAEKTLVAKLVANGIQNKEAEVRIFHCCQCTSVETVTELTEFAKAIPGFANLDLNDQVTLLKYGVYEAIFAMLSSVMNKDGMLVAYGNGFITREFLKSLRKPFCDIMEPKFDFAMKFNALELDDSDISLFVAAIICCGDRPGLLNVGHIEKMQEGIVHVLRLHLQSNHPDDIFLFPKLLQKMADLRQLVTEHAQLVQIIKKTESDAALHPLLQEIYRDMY
Peroxisome proliferator-activated receptor gamma (Homo sapiens), sequence (P37231 whole entry, looked up): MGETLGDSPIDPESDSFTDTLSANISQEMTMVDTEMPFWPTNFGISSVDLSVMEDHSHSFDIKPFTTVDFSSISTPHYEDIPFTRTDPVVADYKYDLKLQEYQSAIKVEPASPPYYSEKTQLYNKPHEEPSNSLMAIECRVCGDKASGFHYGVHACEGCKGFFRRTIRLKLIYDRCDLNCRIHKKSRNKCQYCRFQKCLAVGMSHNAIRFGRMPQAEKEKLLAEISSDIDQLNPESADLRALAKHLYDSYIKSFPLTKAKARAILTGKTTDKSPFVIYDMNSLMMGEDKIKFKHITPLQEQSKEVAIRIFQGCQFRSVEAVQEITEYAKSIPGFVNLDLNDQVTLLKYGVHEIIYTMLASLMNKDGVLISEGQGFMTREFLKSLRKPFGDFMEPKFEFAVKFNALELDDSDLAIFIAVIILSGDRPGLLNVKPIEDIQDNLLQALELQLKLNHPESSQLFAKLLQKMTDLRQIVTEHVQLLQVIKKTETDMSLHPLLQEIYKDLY

C[Si](Cl)(Cl)[Si](C)(Cl)Cl
inactive: Potency [1] | Potency [2] | activation [3] -3.8% | outcome [5] | Potency [6] | Potency [8] | Potency [9] | max response [11] -4.71% | activity change % (negative = inhibition) [12] 3.73% | activation [13] -1.71% | activation [14] 0.351% | max response [15] -2.05% | max response [16] -3.61% | max response [17] -7.2% | Potency [18] | max response [19] 6.3% | outcome [20]
-10.2%: max response [7]
-10.7%: max response [10]
-5.47%: max response [4]

CCCCOC(=O)/C=C\C(=O)OCCCC
inactive: Potency [1] | Potency [2] | activation [3] -13.3% | Potency [6] | Potency [8] | Potency [9] | max response [11] 8.44% | activity change % (negative = inhibition) [12] 17.7% | activation [13] 0.89% | activation [14] 0.228% | max response [15] -0.617% | max response [16] 14% | max response [17] -1.23% | Potency [18] | max response [19] 0.138% | outcome [20]
-0.0728%: max response [10]
-15%: max response [7]

CC(C)c1ccc2cc(C(C)C)ccc2c1
-11.7%: max response [10]
inactive: Potency [1] | Potency [2] | activation [3] -1.13% | Potency [6] | Potency [9] | max response [11] -6.87% | activity change % (negative = inhibition) [12] -11% | activation [13] -0.342% | activation [14] 1.48% | max response [15] -0.981% | max response [16] 7.43% | max response [17] -0.947% | Potency [18] | max response [19] 1.57% | outcome [20]
